PLCb3 inh – PLC-beta3 (human) inhibition, primary screen | inhibition, % at 12.2 µM | 370,000 tested, 0.18% active | AID 720704 | Purified PLC-beta3, fluorogenic substrate, fluorescence | Q01970; in the data active means inhibition above about 11%;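 further: 0% = median of compound wells on plate and 100% = full blocker control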
ADAM17 inh – inhibitors of human ADAM17; P78536; recombinant ADAM17, EDANS/DABCYL FRET peptide cleavage; inhibition, % at 6.95 µM; 370,000 tested, 0.83% active;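 active means inhibition above the mean of compounds lying between control limits plus 3 SD, set per campaign, cut at about 8.5% in these data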;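 further: 0% = DMSO-only wells as the low control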
PLCg1 inh – inhibitors of human phospholipase C gamma1; 370,000 tested, 0.84% active; inhibition, % at 12.2 µM; purified PLC-gamma1, fluorogenic substrate, fluorescence; P19174
ADAM10 inh – ADAM10 inhibition, QFRET primary screen. 370,000 tested, 0.62% active. inhibition, % at 7 µM. AID 720582. recombinant ADAM10, EDANS/DABCYL FRET peptide cleavage, 3 h;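 active means inhibition above a per-campaign cutoff equal to the mean of compounds falling between control-based bounds plus 3 SD, cut at about 20% in these data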;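 further: 0% = DMSO wells while the 100% control is not disclosed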
Rce1 inh – blocks yeast Ras-converting enzyme | Q03530 | yeast membranes, quenched prenylated peptide cleavage fluorescence | 290,000 tested, 0.27% active | calls only;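 active means fall in fluorescence gain of 50% or more versus controls, with final raw signal at or below 3038400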;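 further: plate controls were neutral control wells for no effect and wells lacking membranes for full effect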
Target sequence (Q03530 whole entry, looked up): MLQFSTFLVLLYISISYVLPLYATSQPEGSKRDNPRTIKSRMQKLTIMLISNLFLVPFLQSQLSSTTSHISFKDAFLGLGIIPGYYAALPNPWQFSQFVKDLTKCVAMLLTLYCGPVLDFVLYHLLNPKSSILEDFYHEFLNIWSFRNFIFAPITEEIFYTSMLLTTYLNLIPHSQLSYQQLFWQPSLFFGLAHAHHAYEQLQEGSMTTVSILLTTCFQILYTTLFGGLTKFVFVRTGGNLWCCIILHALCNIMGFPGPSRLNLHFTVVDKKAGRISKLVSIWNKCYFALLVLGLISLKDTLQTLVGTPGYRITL
PLCg1 ctr – counter-screen for PLC-beta3 inhibitors: inhibitors of human PLC-gamma1; purified PLC-gamma1, fluorogenic substrate, fluorescence; shares compounds with PLCg1 inh; 3,300 tested, 3.1% active; inhibition, % at 12.3 µM
PLCb3 confirm – human PLC-beta3 inhibition, confirmation; AID 743261; purified PLC-beta3, fluorogenic substrate fluorescence; 3,300 tested, 1% active; inhibition, % at 12.3 µM; shares compounds with PLCg1 inh; in the data active means inhibition above about 11%
* hit, by the source's call; i = inactive; u = inconclusive; x = not tested or not shown; ! = repeats disagree. In the library only some 2.1% were active in any assay of this set; here they are far more common. Unless noted, no stated cut-off is given here; in the data, active means inhibition above about 9.5%; inactive means the rest.

SMILES	PLCb3 inh	ADAM17 inh	PLCg1 inh	ADAM10 inh	Rce1 inh	PLCg1 ctr	PLCb3 confirm
Cc1ccc(C)c(N2CCN(S(=O)(=O)c3ccc4[nH]c(=O)c(=O)[nH]c4c3)CC2)c1	0	0	17*	-6	i	-1	-4
CCOC(=O)C(CC)c1cc2n(c(=O)c1C#N)CCC21OCCO1 (stereo unspecified)	-55	-152	-38	i	x	x	x
CC(=O)c1ccc(N(C(=O)c2csnn2)C(C(=O)NC2CCCC2)c2ccccc2)cc1 (stereo unspecified)	3	4	11*	2	i	-4	1
Cc1cc(Br)cc2c(C(=O)NCC3CCCO3)cc(-c3cccs3)nc12 (stereo unspecified)	2	1	12*	-9	i	-23	-31
CCOC(=O)c1cnn(-c2nc(-c3ccccc3F)cs2)c1C(F)(F)F	9	5	9.8*	8	i	-102	-96
Cc1ccc(C(=O)NCCN2C3=NC[C@@H](Cc4ccccc4)N3C[C@H]2Cc2ccc(O)cc2)cc1Br	4	-3	9.9*	3	i	1	0
CCOC(=O)Cc1nnc(NC(=O)CCc2ccccc2)s1	-4	-4	11*	-9	i	-1	-10
CCOC(=O)C1(CC2CCCCO2)CCN(S(=O)(=O)c2ccccc2)CC1 (stereo unspecified)	-1	-1	1	-1	i	x	x
CC1(C)Cc2ccccc2C(/C(=N/O)C(N)=O)=N1	5	2	11*	10	i	2	1
COc1cccc(NC(=S)NC2CC(C)CC(C)(C)C2)c1 (stereo unspecified)	9	8	6	3	x	x	x
COc1cc(C(C)=O)ccc1OCC(=O)Nc1ccc(C)c(S(=O)(=O)N2CCCCCC2)c1	-13	-1	0	-9	x	x	x
O=C(NCCC1=CCCCC1)C(=O)NCC(c1ccco1)N1CCN(c2ccccc2)CC1 (stereo unspecified)	4	2	13*	5	i	-1	1
O=[N+]([O-])c1ccc(N=Nc2ccc(O)cc2O)cc1	4	4	7	6	i	x	x
O=C(NCc1ccccc1)c1cc(C2CCCCN2C(=O)c2ccc3c(c2)CCO3)on1 (stereo unspecified)	-2	3	12*	-14	x	-3	-144
O[C@@H]1CN(CC2CCCCC2)[C@@H](c2ccccc2)C[C@H]1n1cc(C2CC2)nn1	6	7	9	2	x	x	x
O=C(O)c1ccc(-c2nc(-c3ccccc3)c(-c3ccccc3)[nH]2)cc1	i	i	i	i	u	x	x
COc1cccc(CNCCO)c1OCc1ccccc1Cl	3	4	11*	5	i	-4	-4
CC(=O)c1c(C)nc2ccc([N+](=O)[O-])cc2c1-c1ccccc1	5	8	14*	14	i	0	2
CCOC1=C2CN(S(=O)(=O)c3ccc(C)cc3)[C@@H](c3ccc(CC)cc3)C[C@H]2[C@H]2C(=O)N(c3ccccc3)C(=O)[C@H]2C1	-1	-3	1	0	x	x	x
COC(=O)[C@H]1C[C@@]2(C)c3ccccc3N(C(=O)OC(C)(C)C)[C@H]2N1C(=O)OC(C)(C)C	3	1	0	6	x	x	x
N/C(COc1cc(Cl)cc(Cl)c1)=N\O	2	-3	8	-6	i	x	x
O=[N+]([O-])c1ccc(C(=S)N2CCN(Cc3ccccc3)CC2)cc1	3	0	10*	3	i	0	2
CSCCC(NS(=O)(=O)c1ccc(Cl)cc1)C(=O)OCC(=O)N(C(C)C)C(C)C (stereo unspecified)	3	-1	0	4	x	x	x
CC1(C)O[C@@H]2[C@H](O1)[C@@H](CO)O[C@H]2n1cc(Br)c(=O)[nH]c1=O	10	5	14*	0	x	1	-6
Cc1ccc(-n2ncc3c(N4CCC(C(N)=O)CC4)ncnc32)c(C)c1	1	0	15*	-12	i	3	2
SMILES	PLCb3 inh	ADAM17 inh	PLCg1 inh	ADAM10 inh	Rce1 inh	PLCg1 ctr	PLCb3 confirm
CCOP(=O)(OCC)C(NC(=O)Nc1ccccc1)C(N)=O (stereo unspecified)	11*	4	3	2	i	-8	-2
CC(=O)C1=C(O)C(=O)N(c2ccc(O)cc2)C1c1ccccc1Cl (stereo unspecified)	-44	-6	-29	-1	i	x	x
O=C(NN=C(c1ccccc1)c1ccccn1)c1ccccc1	0	3	9.7*	9	x	0	1
Cn1c(=O)[nH]c(=O)c2c1nc(SCCN1CCOCC1)n2Cc1ccccc1	1	-4	-1	-3	i	x	x
O=C(NC1CCCC1)C(c1ccncc1)N(C(=O)c1csnn1)c1ccccc1 (stereo unspecified)	-12	-5	0	-9	i	x	x
O=C(NCc1ccccc1)C(c1cccnc1)N(C(=O)c1csnn1)c1ccccc1 (stereo unspecified)	-3	-2	1	0	i	x	x
COC(=O)c1ccc(OCCOc2ccccc2)cc1	1	4	11*	10	i	-7	-4
CCOC(=O)c1sc(NC(=O)C2CC2)cc1C	5	3	11*	7	i	-8	-1
O=C(Nc1ccccc1)c1ccc(S(=O)(=O)NCc2ccco2)cc1	7	5	13*	10	i	8	1
O=C1[C@@H]2[C@H](C(=O)N1C[C@@H](COCc1ccccc1)Oc1cccc3c1S(=O)(=O)N(CCc1ccc(F)cc1)C[C@H](COCc1ccccc1)O3)[C@@H]1C=C[C@H]2C1	-4	0	1	-3	x	x	x
CC(C)(C)OC(=O)N1CCC[C@@H]1C(=O)N1CCC[C@@H]1C(=O)NCc1ccccc1	3	-1	4	3	x	x	x
CC1(C)CC(N2CCCC2)=CC(=[N+]2CCCCC2)C1	5	1	12*	12	i	-5	3
Cc1onc(-c2ccccc2Cl)c1C(=O)OCn1nnc2ccccc2c1=O	3	8	11*	11	i	-3	1
Nn1cnnc1N/N=C/c1ccc(F)cc1	4	1	16*	3	i	-8	-3
COc1ccc(C(=O)N2CCC(C)(C(=O)NS(=O)(=O)C3CC3)C2)cc1F (stereo unspecified)	0	-10	-4	-15	x	x	x
COC(=O)[C@]1(CNC(C)=O)CC(=O)N(Cc2ccc(Cl)cc2)[C@@H]1c1ccc(OC)cc1	1	6	11*	4	x	-9	-4
O=C(c1cc([N+](=O)[O-])ccc1Cl)N1CCN(Cc2ccccc2)CC1	-6	-4	-6	11	i	x	x
CC12CCC(=O)C=C1CCC1C2C(O)CC2(C)C1CCC2(O)C(=O)CO (stereo unspecified)	-2	-6	11*	-17	i	-6	1
C[C@@H]1CN(C(=O)OC(C)(C)C)CCN1c1ccc(N2CCN(Cc3ccccc3)[C@@H](C)C2)c(C#N)c1	-68	-22	-77	-148	x	x	x
O=C(NNC(=O)c1ccc(F)cc1)c1ccncc1	1	6	11*	9	i	1	-1
O=C(c1ccc([N+](=O)[O-])cc1)N1CCN(Cc2ccccc2)CC1	4	1	-1	2	i	x	x
